PubChem BioAssay (NCI)
This is part of a sample that, as a whole, favours compounds with a hit. Of some 79,000 tested, about 15% had one in any assay. Values without a mark were called inactive. Active and inactive are the calls of the source. Cut-off read from the data, not from the text of the source: active = growth inhibition above about 70%; inactive = the rest.

Legend:
[1] = NCI Yeast Anticancer Drug Screen. Data for the rad50 strain (AID 155);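 note: 0% = growth of vehicle-only cultures of the same strain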; conditions: S. cerevisiae rad50 strain growth inhibition; at 50.0 µM; active compounds read high
In short: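 DNA repair mutant yeast, compound exposure, growth read-out; inhibition is taken relative to vehicle.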

[2] = NCI Yeast Anticancer Drug Screen. Data for the mec2-1 strain (AID 157); conditions: S. cerevisiae mec2-1 strain, at 50.0 µM, active compounds read high
In short: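 Each compound was tested on mec2-1 yeast, a strain altered in DNA damage repair or cell cycle control. Growth inhibition is reported relative to vehicle.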

[3] = NCI Yeast Anticancer Drug Screen. Data for the sgs1 mgt1 strain (AID 161);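 note: 0% = growth of cultures given vehicle only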; conditions: S. cerevisiae sgs1 mgt1 strain, at 50.0 µM, active compounds read high
In short: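 Mutant yeast exposed to compound; growth scored against vehicle-only wells.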

[4] = NCI Yeast Anticancer Drug Screen. Data for the cln2 rad14 strain (AID 165);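 note: 0% = growth equal to vehicle treated cultures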; conditions: S. cerevisiae cln2 rad14 strain, at 50.0 µM, active compounds read high
In short: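 Test compounds were added to cln2 rad14 yeast cultures; inhibition of growth was then determined by comparison with vehicle treatment.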

[5] = NCI Yeast Anticancer Drug Screen. Data for the bub3 strain (AID 167); conditions: S. cerevisiae bub3 mutant strain, at 50.0 µM, active compounds read high
In short: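 In this screen, a yeast mutant lacking normal mitotic checkpoint function is challenged with compound. Relative growth versus vehicle gives the inhibition value.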

[6] = NCI Yeast Anticancer Drug Screen. Data for the mlh1 rad18 strain (AID 175); conditions: S. cerevisiae mlh1 rad18 strain growth inhibition; at 50.0 µM; active compounds read high
In short: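 Inhibition values reflect reduced growth of mutant yeast versus vehicle-treated controls following compound exposure; the mutations affect DNA damage repair.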

| SMILES | growth inhibition [1] [%] | growth inhibition [2] [%] | growth inhibition [3] | growth inhibition [4] [%] | growth inhibition [5] [%] | growth inhibition [6] |
| --- | --- | --- | --- | --- | --- | --- |
| O=c1c2cc3c(=O)n(O)c(=O)c3cc2c(=O)n1O | 12.4 | -18.2 | -9.45% | 6.75 | 3.25 | -90.4% |
| NC(CS(N)(=O)=O)C(=O)O (stereo unspecified) | -6.3 | -3.75 | -1.05% | -51.5 | -3.2 | 2.8% |
| COC(=O)COc1ccccc1[N+](=O)[O-] | -0.15 | 2.55 | 0.6% | 3.7 | 5.25 | 4.45% |
| O=C1NC(=O)C(=CN2C(=O)/C(=C/c3ccc(O)cc3)SC2=S)C(=O)N1 | -6.6 | -5.7 | 23.1% | 9.15 | 1.8 | 14.7% |
| NCS(=O)(=O)O | -12.8 | -23.1 | -18.9% | 9.5 | -24.2 | -26.1% |
| COC(=O)Nn1c(C)c(C(=O)Nc2ccc(OC)cc2)c(C(=O)OC)c1C | 32.6 | -16 | 14.3% | 2.8 | 10.2 | 21.6% |
| C(=C\c1cccs1)/c1csnn1 | 0.7 | 15.7 | 3.45% | 12.8 | -1.75 | -7.55% |
| CN(C)CCCNCc1c[nH]c(=O)[nH]c1=O | -4.75 | 6.55 | -9.9% | -7.4 | -4.85 | -25.9% |
| CC1=Nc2ccccc2S/C1=C(/C)NN | 21.4 | 8.55 | 0.2% | 15.6 | 1.8 | 0.9% |
| Clc1cc2ncn(C3CCCO3)c2cc1Cl (stereo unspecified) | 6.3 | 5.1 | 3% | 5.95 | 49 | 11.8% |
| CC(=O)Nc1ccc(S(=O)(=O)NC(=O)NCCC(C)C)cc1 | 1.95 | 2.45 | 9.8% | -20.2 | 8.6 | 7.85% |
| COC(=O)C1=NC(=S)N=C(C(=O)OC)C1(C)C(=O)c1ccc(Cl)cc1 | -2.55 | 2.65 | -14.9% | 17.2 | 2.75 | 4.35% |
| Cc1c(-c2ccccc2)c2ccccc2c2ccccc12 | -10 | -15.6 | -4.25% | 0.1 | 2.2 | -14.4% |
| CCOC(=O)/C=C(\N)c1ccccc1 | -7.8 | -13.2 | -15.6% | -43.8 | -30.4 | -6.8% |
| CCC1OC(=O)CC(O)C(C)C(OC2OC(C)C(O)C(N(C)C)C2O)C(CC=O)CC(C)C(=O)/C=C/C2(C)OC2C1C (stereo unspecified) | -13.4 | -43 | -23.5% | -18.7 | -28.9 | -36.4% |
| CO/N=C1/c2sccc2[C@H](NC(=O)C(Cc2ccccc2)NC(=O)OC(C)(C)C)[C@@H]1O (stereo partly specified) | -18.2 | -13.1 | -14% | -11.9 | -2.35 | 13.7% |
| CC(=O)OC1CCC2(C)C(CCC3C2CC(OC(C)=O)C2(C)C(C(C)CCC(c4ccccc4)c4ccccc4)CCC32)C1 (stereo unspecified) | 9.1 | -20.4 | 1.1% | 14.9 | 0.15 | -1.55% |
| CCOC(=O)CCCC(NC(=O)c1ccc(N2CCN(c3c(N)nc(N)nc3NC)CC2)cc1)C(=O)OCC (stereo unspecified) | 9.95 | 5.75 | -0.4% | 6.55 | -3.95 | -2.3% |
| O=C(NCCCCNCCCNC(=O)OCc1ccccc1)OCc1ccccc1 | 14.7 | -4.2 | -2.65% | -8.55 | -20.4 | -59.8% |
| C=C(C)C(=O)Nc1ccc(-n2[nH]c(C)c(N=Nc3ccc(N(C)C)cc3)c2=O)cc1 | 6.95 | -5.5 | -14.6% | -36 | -2.55 | 1.85% |
| O=C(CSc1cc(Cl)c(Cl)cc1Cl)Nc1cccc(Cl)c1 | -7.9 | -6.9 | 6.3% | -12.6 | -2.85 | 3.5% |

| SMILES | growth inhibition [1] [%] | growth inhibition [2] [%] | growth inhibition [3] | growth inhibition [4] [%] | growth inhibition [5] [%] | growth inhibition [6] |
| --- | --- | --- | --- | --- | --- | --- |
| COCc1cc(CC(C)=O)nc(C/C=N/NC(N)=O)n1 | -18.4 | -10.4 | -9.75% | -28.4 | -47 | -11.7% |
| O=NC1C(Cl)C2CC1C1COCC21 (stereo unspecified) | -16 | -9.55 | -9.05% | -30.1 | 1 | -7.05% |
| CC(C)OP(=O)(CCC(=O)C1(O)CCC2C3CCC4=CC(=O)CCC4(C)C3CCC21C)OC(C)C (stereo unspecified) | 11.4 | 4.25 | 10.3% | 3.25 | 0.65 | -8.6% |
| CCCCCCCC[C@]1(O)C[C@H]2[C@@H]3CCc4cc(OC)ccc4[C@H]3CC[C@]2(C)[C@H]1O | -3.45 | -10.7 | -1.15% | 7.1 | -11.2 | 0.5% |
| Nc1ccc(C(=O)NN2C(=O)C(Cl)C2c2cccc(O)c2)cc1 (stereo unspecified) | -4.45 | -41.7 | -35.1% | -14.2 | 4.3 | -6.55% |
| CCCC(=O)c1ccc2c(ccc(=O)n2C)c1 | 12.2 | -8.75 | -5.2% | 38.1 | 28.8 | 15.9% |
| COc1ccc2[nH]c(C(F)(F)F)cc(=O)c2c1 | 9.4 | 11.7 | 5.2% | -7.95 | 4.65 | 14.8% |
| COc1c(Cl)cc([N+](=O)[O-])cc1C(=O)O | 6.4 | 25.9 | -3.55% | -15.7 | 15.6 | 16.9% |
| Cc1csc2c1-n1cccc1C2=O | 5.5 | 1 | -17.8% | 12.2 | -19.4 | 24.3% |
| O=C(Nc1ncc([N+](=O)[O-])s1)c1cc(Cl)cc(Cl)c1 | 60.5 | 61 | 77.9% (active) | 53 | 57.5 | 74.3% (active) |
| CCCC(=O)OCC(C)(C)CC(C)C | -9.55 | -57.9 | -10.5% | -5.55 | -14.5 | -24.4% |
| CCOC(=O)c1nc2ccccc2nc1Nc1ccc(OC)c(OC)c1 | -30.2 | -31.5 | -15.9% | -15.6 | -16.6 | -19.3% |
| CC1=C(O)C(=O)C2C(=O)C1C(C)C2c1ccccc1 (stereo unspecified) | -5.45 | 3.05 | -32.2% | -7.6 | -11.6 | -13.9% |
| Cc1ccc(N=Nc2ccc([N+](=O)[O-])cc2)c([N+](=O)[O-])c1 | 10.9 | -11.2 | -4.5% | 17.4 | 18.4 | -12.6% |
| O=C1CCC(N2C(=O)C3C4CCC(CC4)C3C2=O)C(=O)N1 (stereo unspecified) | 2.75 | -12.9 | -14.9% | -1.65 | -2.65 | -16.2% |
| COc1cc(/C=C2\N=C(C)OC2=O)ccc1O | -2.8 | -6.5 | 5.7% | -65.5 | 2.95 | 2.05% |
| NC(CCCCNC(=O)OCc1ccccc1)C(=O)OCc1ccccc1 (stereo unspecified) | -15.2 | -20.4 | -9.7% | 15.6 | -0.75 | -18.5% |
| Cc1cccc(Cl)c1NC(=O)CN(C)C | 21.4 | -0.55 | 17.7% | 10.4 | 19.6 | 24.7% |
| NC(=O)NCP(=O)(CNC(N)=O)CNC(N)=O | -20 | -7.3 | -4.25% | -20.4 | 32.8 | 4.95% |
| COc1ccc(/C=C2/N=C(c3ccccc3)OC2=O)cc1 | -2.75 | -8.35 | -0.3% | -28.9 | -1.75 | -6.8% |
